Experimental data as given in PubChem BioAssay AID2551 (National Center for Advancing Translational Sciences (NCATS), 2010).
Where “and” joins values, the source holds several entries; their conditions need not be identical. Equal values may be shown once. Hit rate of the full screen: of about 310,000 compounds, about 17,000 (5.5%) were called active. Inconclusive results (about 11%) are left out. Calls follow the shape of the dose curve; as a rule, active = well fitted inhibition curve with a large enough effect; inconclusive = small, poorly fitted or top-dose-only effect, or effect the other way; inactive = no such curve, though single readings can be large or run the other way. What follows is part of a selection rich in actives, with near analogues and random picks from the rest. Some structures have more than one record in an assay (separate samples or runs), and their calls can disagree.

These compounds were tested against Nuclear receptor ROR-gamma (Mus musculus) (UniProt P51450) (assay: qHTS for inhibitors of ROR gamma transcriptional activity). Settings: Drosophila S2 Gal4-RORgamma UAS-luciferase reporter, 20 h; series mostly up to 53.6 µM; activity change, negative = inhibition: at the top concentration.
Sequence of Nuclear receptor ROR-gamma (Mus musculus) (P51450 whole entry, looked up, the tested form may be a part): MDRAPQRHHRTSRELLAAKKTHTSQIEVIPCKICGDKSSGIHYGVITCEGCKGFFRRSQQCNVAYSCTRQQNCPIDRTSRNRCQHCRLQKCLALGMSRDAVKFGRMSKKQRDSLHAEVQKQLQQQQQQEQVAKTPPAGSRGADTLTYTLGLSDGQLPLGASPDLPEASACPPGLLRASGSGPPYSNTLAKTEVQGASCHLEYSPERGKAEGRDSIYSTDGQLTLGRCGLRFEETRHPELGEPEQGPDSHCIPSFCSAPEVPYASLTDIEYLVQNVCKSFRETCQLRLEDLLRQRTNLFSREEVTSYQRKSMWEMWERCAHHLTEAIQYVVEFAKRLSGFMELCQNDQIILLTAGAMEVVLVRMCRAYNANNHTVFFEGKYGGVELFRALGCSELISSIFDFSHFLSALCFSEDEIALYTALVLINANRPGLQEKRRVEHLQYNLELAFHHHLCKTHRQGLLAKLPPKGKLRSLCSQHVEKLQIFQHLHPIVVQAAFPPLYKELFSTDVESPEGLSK
Text: NIH Molecular Libraries Probe Production Network [MLPCN] NIH Chemical Genomics Center [NCGC] MLPCN Grant: R03 DA026211-01 Assay Provider: Dan Littman, New York University Assay Overview: The retinoic acid-related orphan receptor (ROR) gamma is a transcription factor that has a central role in the differentiation of Th17 cells, a subset of T helper cells that secrete the inflammatory cytokines IL-17, IL-17F, and IL-22. Th17 cells have been implicated in graft versus host disease, autoimmune disease and asthma. ROR gamma is induced in naive T helper cells in the presence of TGF-beta combined with IL-6, IL-21, or IL-23, and thereafter directs the expression of the Th17 lineage cytokines. To study the mechanism of action of ROR gamma, an insect cell-based assay was screened. This Drosophila Schneider cell line was stably transfected with two vectors: a gene expressing a fusion of the Gal4 DNA binding domain and ROR gamma transactivation domain under the control of the metallothionine promoter and a Photinus luciferase reporter regulated by the Gal4 binding site enhancer, UAS. […] Small molecule inhibitors of ROR gamma activity are detected by a decrease in luciferase reporter activity.
Assay Protocol Summary: For screening, 600 cells in 4 uL/well were dispensed into white solid 1536-well plates (Grenier) using a solenoid-based dispenser. Following transfer of 23 nL compound or DMSO vehicle by a pin tool, the plates were incubated 1 hr at ambient temperature, and 1 uL/well copper sulfate (700 uM final concentration) was added. The plates were centrifuged 15 s at 1000 RPM and incubated 20 hr at ambient temperature. After addition of 1.5 uL Photinus luciferase detection reagent, the plates were incubated 10 min at ambient temperature and then read by an ViewLux (Perkin Elmer) to detect luminescence. Keywords: NIH Roadmap, MLPCN, MLI, MLSMR, qHTS, NCGC, qHTS, nuclear hormone receptor, retinoic acid-related orphan receptor, ROR gamma
% is scaled to controls: 0 for no effect and ±100 for the full control effect; potency is read from the fitted curve at half-maximal effect.
Also: nearly all actives have a fitted effect of over 60% in size.

Activity change, negative = inhibition, inactive:
O=C1COc2ccc(S(=O)(=O)NCCc3ccc(Cl)cc3)cc2N1 -15.2%
Cc1ccccc1CN1CCNC(=O)C1CC(=O)NCCC1=CCCCC1 (stereo not drawn) 6.29%
COc1ccc(/C=C2\SC(=N)N(c3ccc(F)cc3)C2=O)cc1 -15%
Cc1ccccc1N(C(=O)CNC(=O)c1cccs1)C(C(=O)NC1CCCC1)c1ccncc1 (stereo not drawn) 20.7%
O=[N+]([O-])c1cc(Cl)cc(/C=N/NC(=S)Nc2cc(S(=O)(=O)N3CCOCC3)ccc2Cl)c1O -35%
CCn1c(SCC(=O)Nc2ccc3c(c2)OCCO3)nnc1C(C)C -24.1%
Cc1ccc2cc(C#N)c(NCCNC(=S)NCCCN3CCOCC3)nc2c1 -78.1%
CC(C)[C@H](NC(=O)N1CCn2c1nc1ccccc12)C(=O)NCc1ccc2c(c1)OCO2 -24.8%
O=C(CCSc1ccccc1)NCCSc1ccccn1 24.1%
O=C(c1ccccc1)c1ccc(C(=O)N2CCN(c3ccccc3)CC2)cc1 -4.53%
Cc1ccn2c(=O)c(C(=O)NCCC3=CCCCC3)c(O)nc2c1 -18.2%
CCCCSc1nnc(-c2ccc(NC(=O)CC)cc2)n1C 27.9%
CS(=O)(=O)N(CC(=O)Nc1ccc(F)cc1)C1CCCCC1 -10.2%
Cc1ccc(OCC(=O)NCCCNC(=O)c2cccnc2)cc1C -1.54%
OCC1(CCOc2ccccc2)CCN(Cc2cn[nH]c2-c2ccccc2)CC1 18.3%
COCC(=O)Nc1c(C(=O)N2CCCC2)oc2ccccc12 26.7%
COCc1nnc(NC(=O)c2ccc3c(c2)OCO3)s1 -16.1%
COc1cc([N+](=O)[O-])cc([N+](=O)[O-])c1NC(=O)N1CCOCC1 -23.8%
CCOc1cc(/C=N/Nc2cc(C)nc3ccc(C)cc23)ccc1O -24.7%
Oc1c(Br)cccc1/C=N/Nc1c(F)c(F)c(F)c(F)c1F 21.4%
Cc1ccc(-n2c(SCC(=O)NCCC3=CCCCC3)nc3n[nH]c(C)c3c2=N)cc1Cl -37.4%
COc1ccccc1NC(=O)C(C)OC(=O)CC1CCCC1 (stereo not drawn) -10.5%
O=c1cc(N2CCCCC2)c(-c2ccccc2)nn1Cc1cccc(F)c1 -0.464%
C=CCn1c(SCc2ccccc2)nc2c1c(=O)[nH]c(=O)n2C -5.57%
COc1cc(NC(=S)N2CCCC(C)C2)cc(OC)c1OC (stereo not drawn) -41%
COC(=O)c1sc(=S)n(-c2ccc(Cl)cc2)c1C 2.4%
O=C(CCCN1CCc2[nH]c3ccc(F)cc3c2C1)c1ccc(F)cc1 -24.2%
CC(C(=O)c1ccc(-c2ccccc2)cc1)[n+]1cccc(Br)c1 (stereo not drawn) 44.4%
c1ccc2c(c1)OCC(c1nn3cnnc3s1)O2 (stereo not drawn) 16.7%
Cc1ccccc1C(=O)Nc1ccc(N2CCCCCC2)cc1 14.4%
Cc1cccc(OCC(O)CN2CCN(S(=O)(=O)c3ccc(C)cc3C)CC2)c1 (stereo not drawn) 11.8%
COCCNC(=S)N(CCc1c(C)[nH]c2ccc(C)cc12)Cc1cccnc1 5.98%
COc1ccc(-c2nc3c(s2)CCc2onc(-c4ccc(OC)cc4)c2-3)cc1 10.8%
CCn1ccnc1CN(C)C(=O)c1cc(COc2ccc(Cl)cc2OC)on1 30%
CC(C)CCN(C(=O)c1csnn1)C(C(=O)NC1CCCC1)c1ccccc1 (stereo not drawn) -6.52%
CC(=O)C1=C(O)C(=O)N(c2ccc(Br)cc2)C1c1ccc([N+](=O)[O-])cc1 (stereo not drawn) -3.44%
Cc1[nH]c(C)c(S(=O)(=O)N2CCN(c3cccc(C(F)(F)F)c3)CC2)c1C(=O)N1CCCC1 -17.9%
C/C(=N\NC(=O)C(N)=O)c1ccc2c(c1)OCCO2 28.9%
Cc1noc(NS(=O)(=O)c2ccc(N/C=C/C(=O)c3ccccc3)cc2)c1C 0%
Cc1ccc(N(CC(=O)NC2CCCCC2)C(=O)CCCC(=O)Nc2ccccn2)c(C)c1 2.53%
N#C/C(C(=O)N1CCOCC1)=C1/SC(Cc2ccc(F)cc2)C(=O)N1c1ccccc1 (stereo not drawn) 19.1%
COc1ccccc1CNS(=O)(=O)c1ccc2c(c1)NC(=O)CS2 14%

Potency, inactive and 1 µM (active):
COc1ccccc1OCCNCC(O)COc1cccc2[nH]c3ccccc3c12 (stereo not drawn)

Potency, active:
Cc1c(CN2CCC(CO)(CCOc3ccccc3)CC2)[nH]c2ccc(Cl)cc12 11.2 µM
Cc1ccc(O)c(/C=N/NC(=O)COc2ccc3c(C)cc(=O)oc3c2)c1 2.51 µM
Brc1ccc(Nc2c3c(nc4ncnn24)CCC3)cc1 12.6 µM
O=C1c2ccccc2NC(c2ccc(-c3cccc(Cl)c3)o2)N1O (stereo not drawn) 11.2 µM
CCN(Cc1ccccc1)C(=O)CN1C(=S)NC(C)(C)CC1C (stereo not drawn) 11.2 µM
CC(C)(C)Nc1nc(-c2ccccn2)nc2ccccc12 1.41 µM
Cc1cccc(/C(N)=N/OC(=O)c2ccccc2Cl)c1 0.251 µM
COC(=O)c1sc(NC(=O)c2csc3c2CCCC3)nc1C 35.5 µM
CCOC(=O)c1ccc(NC(=S)Nc2cc(C)cc(C)n2)cc1 2 µM
COc1ccc(Cl)cc1C(=O)NNC(=S)NC(=O)/C=C/c1ccco1 3.98 µM
